Assay type in all cases: functional
Assay [1] concerns Plasmodium falciparum. The experiment in a line: GSK_TCMDC: Inhibition of Plasmodium falciparum 3D7 in whole red blood cells, using parasite LDH activity as an index of growth. Test compounds present at 2uM.
Assay [2] has as its system Plasmodium falciparum. Briefly: GSK_TCMDC: Inhibition of Plasmodium falciparum Dd2 in whole red blood cells, using parasite LDH activity as an index of growth. Test compounds present at 2uM.
For a further assay, the system named is HepG2. The experiment in a line: GSK_TCMDC: Percent inhibition of human HepG2 cell line. Test compounds present at 10uM.

Structures are written as SMILES.

On to `Cc1cc(OC(C)C(=O)N2CCc3ccccc32)ccc1Cl` (stereo unspecified), for which the Inhibition amounted to 89% in the assay on Plasmodium falciparum [1], 54% in the assay on Plasmodium falciparum [2] and 20% in the assay with HepG2.
For `Br.COc1ccc(OCCCON2C(=N)N=C(N)NC2(C)C)cc1` the same measures were 97%, 94% and 55%.
With `COc1ccc2nc(-c3ccccc3)cc(N/N=C/c3ccc([N+](=O)[O-])cc3)c2c1`, the Inhibition in the assay with Plasmodium falciparum [1] is reported as 100%; in the assay on Plasmodium falciparum [2] it was 100%; in the assay on HepG2 it was 89%.
Turning to `CC1CCCN(S(=O)(=O)c2ccc(NC(=O)c3cc(-c4ccccc4O)n[nH]3)cc2)C1` (stereo unspecified), the Inhibition in the assay on Plasmodium falciparum [1] is 93%; in the assay with Plasmodium falciparum [2] it was 49%; with HepG2 it was 12%.
For `Cc1cc(-c2cccc(CNCc3ccccc3)c2)ccc1S(=O)(=O)NCCN1CCCC1.O=C(O)C(F)(F)F`, in that order: 98%, 58% and 40%.
For `O=C(Nc1ccc(OC2CCN(Cc3ccsc3)CC2)c(Cl)c1)c1ccco1.O=C(O)C(F)(F)F`, in that order: 87%, 85% and 7%.
For `CC(=O)Nc1cccc(C(=O)Nc2cccc(-c3ccc(-c4nc5cc(F)ccc5[nH]4)cc3)c2)c1`, in that order: 95%, 9% and 60%.
In the case of `CCOc1ccc(-c2nonc2NC(=O)c2ccccc2F)cc1OCC`, the Inhibition stood at 90% in the assay on Plasmodium falciparum [1], 100% with Plasmodium falciparum [2] and 0% with HepG2.
For `COc1ccc(Cn2c(=O)[nH]c3cc(C(=O)NC4CCN(Cc5ccccc5)CC4)ccc3c2=O)cc1`, in that order: 97%, 45% and 10%.
For `CC(C)Cn1c(Sc2ccc(C#N)c([N+](=O)[O-])c2)nnc1-c1ccccc1Cl` the same measures were 93%, 46% and 18%.
Take `N=C(N)Nc1nc(-c2ccc(NC(=O)Nc3cccc(-c4csc(NC(=N)N)n4)c3)cc2)cs1`: the Inhibition in the assay with Plasmodium falciparum [1] came to 94%; in the assay with Plasmodium falciparum [2] it was 80%; in the assay with HepG2, 0%.
For `O=C(c1cc(C(=O)Nc2ccc(F)cc2)c(=O)n(-c2ccc(F)cc2)c1)c1cc(Cl)ccc1O` the same measures were 100%, 98% and 13%.
For `COc1ccc2c(ccc3c2ncc2c(=O)n(-c4ccccc4)[nH]c23)c1`, in that order: 95%, 92% and 0%.
For `CC(C)c1ccc(CN2CCC(CNC(=O)c3cc(-c4cccc(F)c4)cs3)C2)cc1.O=C(O)C(F)(F)F` (stereo unspecified), in that order: 100%, 46% and 59%.
For `CN(C(=O)/C=C/c1cc(C(F)(F)F)ccc1F)C1CCN(CCCCCNC(=O)/C=C/c2ccc(Cl)c(Cl)c2)CC1`, the results for the Inhibition with Plasmodium falciparum [1], with Plasmodium falciparum [2] and in the assay on HepG2 were 100%, 68% and 71%, respectively.
For `Clc1ccccc1OCc1ccccn1` the same measures were 85%, 2% and 2%.
For `O=[N+]([O-])c1ccc2c(-c3ccccc3)c(-c3ccccc3)n(O)c2c1`, in that order: 97%, 11% and 8%.
For `O=C(COc1ccccc1)N(Cc1ccc(-c2ccc(CNC3Cc4ccccc4C3)cc2)cc1)C1CCNCC1.O=C(O)C(F)(F)F` the same measures were 100%, 8% and 26%.
On to `CCN(CC)CCN(Cc1ccc(-c2ccc(C(F)(F)F)cc2)cc1)C(=O)Cn1cc(CCCc2cccc(F)c2F)c(=O)c2ccccc21.O=C(O)C(O)C(O)C(=O)O`, for which the Inhibition in the assay with Plasmodium falciparum [1] was found to be 89%; in the assay on Plasmodium falciparum [2] it was 20%; in the assay with HepG2 it was 13%.
Turning to `N#Cc1ccc(-c2ccc(C(=O)NC3CCN(CCN4CCC(c5cn(CCO)c6ccccc56)CC4)CC3)cc2)cc1`, the figures for the Inhibition in the assay with Plasmodium falciparum [1], in the assay with Plasmodium falciparum [2] and in the assay with HepG2 were 100%, 79% and 30%, respectively.
For `COc1ccc2c(NN=Cc3cccc(F)c3)ccnc2c1` the same measures were 100%, 95% and 49%.
For `Cc1cc(NC(=O)Nc2ccc3ccn(C)c3c2)c2ccccc2n1`, in that order: 100%, 69% and 11%.
For `Cc1ccc(OCC2CCN(c3ncc(C(=O)NC4CC4)cc3Cl)CC2)cc1` the same measures were 88%, 72% and 2%.
`CC(C)(CNC(=O)C1CCN(CCOc2ccc(Cl)cc2)CC1)c1nc(-c2ccc(Cl)c(O)c2)c(-c2ccncc2)[nH]1.Cl`: the figures for the Inhibition with Plasmodium falciparum [1], in the assay on Plasmodium falciparum [2] and in the assay on HepG2 were 100%, 5% and 40%, respectively.
For `CN(CCN(C)C(=O)NCc1ccccc1)C(=O)NCc1ccccc1`, in that order: 100%, 0% and 2%.
For `O=C(/C=C/c1ccc([N+](=O)[O-])cc1)N1CCC(NS(=O)(=O)c2ccc(F)cc2)CC1` the same measures were 96%, 0% and 0%.
For `CCOC(=O)c1cc(=O)c2ccc(OCC#N)cc2o1`, in that order: 88%, 86% and 2%.
Take `O=C(O)C(F)(F)F.c1cc(CNCC2CCCO2)cc(-c2csc(-c3nc4ccccc4[nH]3)c2)c1` (stereo unspecified): the Inhibition in the assay on Plasmodium falciparum [1] was determined as 91%; with Plasmodium falciparum [2], 6%; in the assay with HepG2, 5%.
For `Cl.N=C1C=C(N)C(=O)c2ccccc21`, in that order: 81%, 85% and 99%.
For `Clc1ccc(-c2csc3ncnc(Cl)c23)cc1`, in that order: 94%, 95% and 0%.
For `CCNc1cc(C)nc(Nc2ccc(NS(=O)(=O)c3ccccc3)cc2)n1`, in that order: 100%, 54% and 41%.
On to `CC(=O)Nc1ccc(C(=O)Nc2cccc(-c3cccc(-c4nc5cccc(C)c5[nH]4)c3)c2)cn1`, for which the figures for the Inhibition in the assay on Plasmodium falciparum [1], in the assay on Plasmodium falciparum [2] and with HepG2 were 100%, 100% and 16%, respectively.

For the origin of these results see ChEMBL document CHEMBL1157539, “Thousands of chemical starting points for antimalarial lead identification” (Nature, 2010).
